Data taken from the supplement of paper PMC11732987, “Enantioselective OTUD7B fragment discovery through chemoproteomics screening and high-throughput optimisation” (Communications Chemistry, 2025).

How the values were obtained:
Assay in all cases: log2 ratio of Biotin-Ahx-Ub-VS probe labelling (fragment/DMSO); higher = less target engagement (more negative = stronger competition), active = hit call of the paper (q ≤ 0.05, log2 ratio ≤ -1)
Conditions in all cases: compound concentration: 200 uM; treatment time: 3 h
USP34 = USP34 (UniProt Q70CQ2)
Sequence of USP34 (Q70CQ2 whole entry, the tested form may be a part): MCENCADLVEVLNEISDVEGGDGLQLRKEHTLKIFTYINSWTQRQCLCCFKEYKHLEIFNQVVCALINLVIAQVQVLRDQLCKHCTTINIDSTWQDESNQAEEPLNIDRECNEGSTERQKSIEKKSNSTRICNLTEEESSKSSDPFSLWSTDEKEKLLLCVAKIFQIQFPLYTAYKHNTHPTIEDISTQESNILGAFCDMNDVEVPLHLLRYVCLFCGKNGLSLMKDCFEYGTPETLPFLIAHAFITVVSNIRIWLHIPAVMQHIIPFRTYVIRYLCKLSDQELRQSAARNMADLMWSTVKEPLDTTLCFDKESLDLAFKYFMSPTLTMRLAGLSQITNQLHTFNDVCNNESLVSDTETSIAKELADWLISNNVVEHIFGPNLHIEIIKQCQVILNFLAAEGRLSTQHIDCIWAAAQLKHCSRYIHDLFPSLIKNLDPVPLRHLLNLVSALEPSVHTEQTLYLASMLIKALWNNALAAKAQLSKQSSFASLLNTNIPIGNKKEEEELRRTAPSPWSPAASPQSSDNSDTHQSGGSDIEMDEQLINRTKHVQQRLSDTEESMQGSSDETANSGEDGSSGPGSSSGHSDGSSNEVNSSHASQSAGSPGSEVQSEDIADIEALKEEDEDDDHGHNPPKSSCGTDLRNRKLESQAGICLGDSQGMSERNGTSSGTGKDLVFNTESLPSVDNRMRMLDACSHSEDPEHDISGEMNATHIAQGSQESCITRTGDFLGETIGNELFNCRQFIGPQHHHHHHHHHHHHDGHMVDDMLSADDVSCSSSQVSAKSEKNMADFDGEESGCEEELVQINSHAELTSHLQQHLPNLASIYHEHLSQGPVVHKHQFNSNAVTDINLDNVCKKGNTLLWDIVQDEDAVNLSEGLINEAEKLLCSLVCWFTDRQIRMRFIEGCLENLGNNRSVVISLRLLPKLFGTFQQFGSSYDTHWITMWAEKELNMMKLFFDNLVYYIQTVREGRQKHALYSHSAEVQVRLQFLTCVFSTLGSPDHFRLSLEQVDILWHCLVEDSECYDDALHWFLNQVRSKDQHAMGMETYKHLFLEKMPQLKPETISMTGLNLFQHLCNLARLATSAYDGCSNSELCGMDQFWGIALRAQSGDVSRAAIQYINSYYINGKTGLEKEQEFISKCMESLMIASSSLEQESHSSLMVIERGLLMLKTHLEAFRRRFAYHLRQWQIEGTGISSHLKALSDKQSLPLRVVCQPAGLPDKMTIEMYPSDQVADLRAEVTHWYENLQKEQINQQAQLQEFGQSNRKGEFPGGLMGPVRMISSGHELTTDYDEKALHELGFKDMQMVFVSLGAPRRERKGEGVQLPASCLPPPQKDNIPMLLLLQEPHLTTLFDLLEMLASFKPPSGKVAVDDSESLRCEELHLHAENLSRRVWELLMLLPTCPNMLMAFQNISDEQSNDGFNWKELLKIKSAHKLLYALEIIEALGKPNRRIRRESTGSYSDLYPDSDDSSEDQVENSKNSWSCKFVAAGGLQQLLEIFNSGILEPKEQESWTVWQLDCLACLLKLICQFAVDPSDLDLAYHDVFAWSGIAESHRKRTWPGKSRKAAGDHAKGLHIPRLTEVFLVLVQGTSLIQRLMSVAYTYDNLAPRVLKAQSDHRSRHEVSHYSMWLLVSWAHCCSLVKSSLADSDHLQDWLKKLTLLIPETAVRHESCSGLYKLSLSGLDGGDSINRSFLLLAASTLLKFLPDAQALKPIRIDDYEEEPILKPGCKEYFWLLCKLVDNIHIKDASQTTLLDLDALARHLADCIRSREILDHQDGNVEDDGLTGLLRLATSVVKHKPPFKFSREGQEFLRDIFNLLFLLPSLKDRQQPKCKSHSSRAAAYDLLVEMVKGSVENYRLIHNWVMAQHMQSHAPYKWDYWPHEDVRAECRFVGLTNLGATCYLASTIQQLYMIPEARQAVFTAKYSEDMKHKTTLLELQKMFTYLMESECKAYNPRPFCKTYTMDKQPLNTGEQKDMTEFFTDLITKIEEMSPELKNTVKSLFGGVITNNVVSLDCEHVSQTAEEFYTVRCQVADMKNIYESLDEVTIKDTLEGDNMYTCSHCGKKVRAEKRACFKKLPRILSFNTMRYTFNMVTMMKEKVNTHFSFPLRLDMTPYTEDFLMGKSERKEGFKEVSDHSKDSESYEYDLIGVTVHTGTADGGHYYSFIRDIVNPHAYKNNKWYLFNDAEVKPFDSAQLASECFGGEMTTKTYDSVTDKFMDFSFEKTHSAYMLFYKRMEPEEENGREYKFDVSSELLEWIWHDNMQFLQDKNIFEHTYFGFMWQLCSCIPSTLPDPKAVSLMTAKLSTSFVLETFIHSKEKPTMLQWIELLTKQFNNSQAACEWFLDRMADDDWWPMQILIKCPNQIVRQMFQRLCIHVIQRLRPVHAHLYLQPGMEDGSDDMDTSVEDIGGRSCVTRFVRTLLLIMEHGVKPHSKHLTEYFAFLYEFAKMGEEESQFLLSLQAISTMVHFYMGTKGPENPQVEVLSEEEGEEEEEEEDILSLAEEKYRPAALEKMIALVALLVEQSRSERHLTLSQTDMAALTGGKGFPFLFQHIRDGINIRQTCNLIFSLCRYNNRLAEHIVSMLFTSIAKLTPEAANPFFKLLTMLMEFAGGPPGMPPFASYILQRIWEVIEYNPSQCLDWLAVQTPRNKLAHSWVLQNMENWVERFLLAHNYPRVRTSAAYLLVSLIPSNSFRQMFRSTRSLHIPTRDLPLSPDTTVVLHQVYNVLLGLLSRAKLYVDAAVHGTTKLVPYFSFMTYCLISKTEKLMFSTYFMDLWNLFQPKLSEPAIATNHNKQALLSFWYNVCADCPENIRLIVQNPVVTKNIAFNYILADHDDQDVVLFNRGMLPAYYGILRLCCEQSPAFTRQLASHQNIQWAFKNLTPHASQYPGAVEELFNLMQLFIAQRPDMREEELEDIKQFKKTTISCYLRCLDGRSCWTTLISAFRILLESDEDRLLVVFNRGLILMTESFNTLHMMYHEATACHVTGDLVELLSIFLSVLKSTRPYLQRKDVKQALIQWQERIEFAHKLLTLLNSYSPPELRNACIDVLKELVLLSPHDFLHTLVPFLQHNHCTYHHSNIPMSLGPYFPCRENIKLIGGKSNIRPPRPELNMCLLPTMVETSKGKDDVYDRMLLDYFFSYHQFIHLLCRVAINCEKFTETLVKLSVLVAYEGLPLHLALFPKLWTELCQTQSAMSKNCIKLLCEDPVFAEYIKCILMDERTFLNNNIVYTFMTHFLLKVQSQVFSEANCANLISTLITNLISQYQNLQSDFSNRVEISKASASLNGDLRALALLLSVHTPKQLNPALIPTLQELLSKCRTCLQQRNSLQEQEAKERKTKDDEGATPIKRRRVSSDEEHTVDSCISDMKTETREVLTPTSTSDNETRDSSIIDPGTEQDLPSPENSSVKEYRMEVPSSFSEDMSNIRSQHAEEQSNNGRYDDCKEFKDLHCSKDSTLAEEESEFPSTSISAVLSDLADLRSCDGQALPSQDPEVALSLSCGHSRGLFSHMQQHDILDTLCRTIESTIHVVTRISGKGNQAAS
Summary of the method: (§1)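 HEK293T lysate (495 µg per sample, in Tris/CHAPS/IGEPAL buffer with protease inhibitors) was treated in triplicate with fragment at 200 µM or with DMSO for 3 h. It was then treated with Biotin-Ahx-Ub-VS (0.5 µM final) for 1 h. Labelled DUBs were NeutrAvidin-enriched, digested with LysC and trypsin, and run by diaPASEF LC-MS/MS. Spectronaut label-free quantities were global-median-normalised. Values are average log2 ratios fragment/DMSO by unpaired t-test, using proteins with ≥2 unique peptides.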

USP36 = target: T1, USP36 (UniProt Q9P275)
T1 sequence (whole entry): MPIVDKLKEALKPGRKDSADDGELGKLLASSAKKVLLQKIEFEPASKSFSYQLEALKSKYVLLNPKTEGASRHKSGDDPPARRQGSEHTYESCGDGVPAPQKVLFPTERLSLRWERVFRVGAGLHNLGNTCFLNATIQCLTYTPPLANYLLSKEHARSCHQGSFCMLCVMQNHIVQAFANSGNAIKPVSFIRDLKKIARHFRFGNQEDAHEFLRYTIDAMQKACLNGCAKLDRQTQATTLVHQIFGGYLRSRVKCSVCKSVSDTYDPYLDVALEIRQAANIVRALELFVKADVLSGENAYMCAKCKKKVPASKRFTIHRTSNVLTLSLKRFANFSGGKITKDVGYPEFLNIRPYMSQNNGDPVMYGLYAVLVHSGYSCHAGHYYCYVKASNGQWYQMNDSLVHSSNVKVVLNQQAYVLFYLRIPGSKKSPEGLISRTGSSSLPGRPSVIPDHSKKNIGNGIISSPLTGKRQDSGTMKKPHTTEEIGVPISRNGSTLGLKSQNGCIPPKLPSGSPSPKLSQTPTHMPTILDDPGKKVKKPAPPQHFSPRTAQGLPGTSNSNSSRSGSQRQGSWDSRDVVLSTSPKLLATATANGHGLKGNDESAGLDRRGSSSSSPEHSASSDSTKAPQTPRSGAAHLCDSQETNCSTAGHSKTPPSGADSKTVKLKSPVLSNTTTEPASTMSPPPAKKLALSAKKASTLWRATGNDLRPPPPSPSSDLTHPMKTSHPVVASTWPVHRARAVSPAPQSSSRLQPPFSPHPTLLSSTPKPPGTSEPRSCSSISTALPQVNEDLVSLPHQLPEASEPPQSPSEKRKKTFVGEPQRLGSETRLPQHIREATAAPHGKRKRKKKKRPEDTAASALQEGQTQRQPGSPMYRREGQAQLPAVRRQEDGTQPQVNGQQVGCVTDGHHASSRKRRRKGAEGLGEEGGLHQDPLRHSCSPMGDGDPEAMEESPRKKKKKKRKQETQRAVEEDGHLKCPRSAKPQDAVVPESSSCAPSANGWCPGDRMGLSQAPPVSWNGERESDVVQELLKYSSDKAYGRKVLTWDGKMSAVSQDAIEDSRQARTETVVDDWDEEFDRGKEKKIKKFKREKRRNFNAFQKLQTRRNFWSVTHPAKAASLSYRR
Summary of the method: as §1

USP38 = target: T2, USP38 (UniProt Q8NB14)
T2 sequence (whole entry): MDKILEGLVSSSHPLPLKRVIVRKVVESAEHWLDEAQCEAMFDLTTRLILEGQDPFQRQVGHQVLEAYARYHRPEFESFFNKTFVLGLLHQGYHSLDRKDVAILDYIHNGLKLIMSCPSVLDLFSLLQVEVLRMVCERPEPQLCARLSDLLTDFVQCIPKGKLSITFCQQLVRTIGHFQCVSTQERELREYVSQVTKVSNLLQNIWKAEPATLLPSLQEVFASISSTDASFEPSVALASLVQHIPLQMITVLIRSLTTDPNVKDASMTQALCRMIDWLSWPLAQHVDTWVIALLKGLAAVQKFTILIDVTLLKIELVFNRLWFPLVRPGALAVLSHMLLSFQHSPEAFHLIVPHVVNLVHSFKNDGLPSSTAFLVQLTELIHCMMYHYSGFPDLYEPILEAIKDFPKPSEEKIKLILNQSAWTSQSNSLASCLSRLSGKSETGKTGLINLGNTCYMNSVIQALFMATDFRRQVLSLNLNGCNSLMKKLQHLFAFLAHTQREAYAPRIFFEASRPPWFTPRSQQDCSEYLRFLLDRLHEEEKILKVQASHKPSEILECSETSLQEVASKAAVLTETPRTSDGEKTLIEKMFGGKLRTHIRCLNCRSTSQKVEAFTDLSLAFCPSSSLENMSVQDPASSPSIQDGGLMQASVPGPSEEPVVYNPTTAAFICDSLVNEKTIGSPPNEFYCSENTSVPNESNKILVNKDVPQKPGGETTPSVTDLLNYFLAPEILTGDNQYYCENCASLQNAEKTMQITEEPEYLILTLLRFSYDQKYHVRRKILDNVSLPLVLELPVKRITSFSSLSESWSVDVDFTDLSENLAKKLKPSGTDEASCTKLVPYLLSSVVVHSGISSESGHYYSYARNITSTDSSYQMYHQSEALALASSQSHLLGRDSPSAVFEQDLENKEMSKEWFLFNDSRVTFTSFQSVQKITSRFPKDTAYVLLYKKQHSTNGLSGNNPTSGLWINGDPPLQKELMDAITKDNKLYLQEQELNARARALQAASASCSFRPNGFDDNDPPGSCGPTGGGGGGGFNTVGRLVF
Summary of the method: as §1

USP39 = target: T3, USP39 (UniProt Q53GS9)
T3 sequence (whole entry): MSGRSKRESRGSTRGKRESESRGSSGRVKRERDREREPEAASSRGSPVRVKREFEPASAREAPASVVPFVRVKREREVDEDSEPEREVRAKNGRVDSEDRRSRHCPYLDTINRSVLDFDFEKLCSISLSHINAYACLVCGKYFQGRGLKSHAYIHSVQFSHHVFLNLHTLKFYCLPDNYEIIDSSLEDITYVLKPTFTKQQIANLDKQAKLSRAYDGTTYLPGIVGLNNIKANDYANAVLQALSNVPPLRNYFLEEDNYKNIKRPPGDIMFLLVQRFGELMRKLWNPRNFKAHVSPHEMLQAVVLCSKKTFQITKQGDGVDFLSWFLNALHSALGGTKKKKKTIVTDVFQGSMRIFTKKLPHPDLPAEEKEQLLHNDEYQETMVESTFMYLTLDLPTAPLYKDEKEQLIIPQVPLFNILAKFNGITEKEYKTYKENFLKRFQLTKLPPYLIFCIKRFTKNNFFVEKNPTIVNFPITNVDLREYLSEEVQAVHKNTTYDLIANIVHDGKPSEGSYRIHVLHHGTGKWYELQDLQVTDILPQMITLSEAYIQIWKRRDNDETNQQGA
Summary of the method: as §1

USP4 = target: T4, USP4 (UniProt Q13107)
T4 sequence (whole entry): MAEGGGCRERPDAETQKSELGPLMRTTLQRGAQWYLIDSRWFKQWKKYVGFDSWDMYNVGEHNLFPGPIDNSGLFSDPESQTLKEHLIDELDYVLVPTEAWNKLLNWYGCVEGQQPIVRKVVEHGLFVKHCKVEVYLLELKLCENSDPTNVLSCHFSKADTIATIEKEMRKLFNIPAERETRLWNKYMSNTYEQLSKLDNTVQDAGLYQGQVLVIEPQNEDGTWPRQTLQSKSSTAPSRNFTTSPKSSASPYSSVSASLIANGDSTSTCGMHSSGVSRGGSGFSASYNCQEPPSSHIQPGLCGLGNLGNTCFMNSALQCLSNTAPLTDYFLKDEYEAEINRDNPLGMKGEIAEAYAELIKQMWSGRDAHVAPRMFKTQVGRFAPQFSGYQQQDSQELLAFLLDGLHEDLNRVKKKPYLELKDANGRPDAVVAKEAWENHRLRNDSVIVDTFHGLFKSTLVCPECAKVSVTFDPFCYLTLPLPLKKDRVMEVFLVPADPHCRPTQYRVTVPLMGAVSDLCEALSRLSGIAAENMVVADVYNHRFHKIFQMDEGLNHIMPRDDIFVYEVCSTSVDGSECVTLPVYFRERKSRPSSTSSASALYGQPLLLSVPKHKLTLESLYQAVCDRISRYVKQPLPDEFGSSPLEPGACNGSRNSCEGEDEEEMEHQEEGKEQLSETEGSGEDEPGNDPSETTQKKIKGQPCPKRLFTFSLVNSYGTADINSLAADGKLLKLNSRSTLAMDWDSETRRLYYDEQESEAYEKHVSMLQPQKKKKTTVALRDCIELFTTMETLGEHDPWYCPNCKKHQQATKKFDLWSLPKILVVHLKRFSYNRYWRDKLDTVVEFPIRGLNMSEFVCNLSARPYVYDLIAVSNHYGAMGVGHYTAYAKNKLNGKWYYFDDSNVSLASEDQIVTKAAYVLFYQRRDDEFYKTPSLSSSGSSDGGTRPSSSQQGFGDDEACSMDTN
Summary of the method: as §1

Measured: log2 ratio of Biotin-Ahx-Ub-VS probe labelling

O=C(CCl)N1CCC(C(=O)N2CCCCCC2)CC1
inactive: USP34 -0.0554 | USP36 -0.258 | USP38 -0.135 | USP39 -0.143 | USP4 0.128
